Measurements taken from PubChem BioAssay AID1903 (Southern Research Specialized Biocontainment Screening …, 2009).
Among all 310,000 compounds or so, about 1,200 (0.39%) were called active. How the calls were made is not given here. Not all results are given here. Potency and affinity values are given separately.

biological target: Large T antigen (Simian virus 40) (UniProt P03070); assay: SV40 large T antigen inhibitors, biochemical (AID 1903); details: SV40 large T antigen ATPase/helicase inhibition assay; at 20 µM; hits give high values
Sequence (P03070 whole entry, looked up): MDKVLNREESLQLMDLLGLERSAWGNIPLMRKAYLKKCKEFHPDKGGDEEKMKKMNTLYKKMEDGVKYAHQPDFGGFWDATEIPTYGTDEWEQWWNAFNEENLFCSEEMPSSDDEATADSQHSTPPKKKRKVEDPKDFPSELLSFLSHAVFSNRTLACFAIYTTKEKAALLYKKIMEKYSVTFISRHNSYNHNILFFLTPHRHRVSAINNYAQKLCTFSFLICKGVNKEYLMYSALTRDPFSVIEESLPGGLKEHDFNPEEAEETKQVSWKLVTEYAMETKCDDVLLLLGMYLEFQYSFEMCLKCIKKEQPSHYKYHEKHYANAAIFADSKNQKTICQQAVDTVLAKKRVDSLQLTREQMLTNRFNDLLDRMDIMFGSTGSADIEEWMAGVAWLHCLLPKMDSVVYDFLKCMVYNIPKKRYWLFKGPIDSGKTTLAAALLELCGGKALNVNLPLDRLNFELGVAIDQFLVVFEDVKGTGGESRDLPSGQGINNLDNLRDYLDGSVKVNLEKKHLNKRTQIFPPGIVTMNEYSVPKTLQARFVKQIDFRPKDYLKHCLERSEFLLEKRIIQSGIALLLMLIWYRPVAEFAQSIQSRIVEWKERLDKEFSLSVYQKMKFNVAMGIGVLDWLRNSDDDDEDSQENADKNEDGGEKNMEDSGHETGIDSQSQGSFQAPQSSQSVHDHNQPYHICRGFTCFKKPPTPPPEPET

inhibition, inactive:
NC(=S)N/N=C/c1ccccc1 13%
NC(=S)NN=C1c2ccccc2-c2ccccc21 7.35%
CC(=O)Nc1ccc(NC(=O)CS(=O)(=O)c2cn(CC(=O)N3CCCC3)c3ccccc23)cc1 14%
Cc1ccc(-n2nc(C)c(NC(=O)CCl)c2C)cc1 9.64%
CC(C)CCNC(=O)c1cccc(S(=O)(=O)N2CCc3ccccc32)c1 11.5%
COC(=O)c1c(NC(=O)COC(=O)c2ccccn2)sc(C)c1C 11.7%
COc1cc(-c2nnc(SCc3cc(=O)oc4cc(C)ccc34)o2)cc(OC)c1OC 0.12%
COc1cc(-c2nnc(SCc3ccccc3Cl)o2)cc(OC)c1OC 4.19%
COc1ccccc1-c1nc2c(c(SCC(=O)N3CCCCC3)n1)Cc1c(CO)cnc(C)c1O2 4.68%
Cc1sc2ncn(CC(=O)NCc3ccccn3)c(=O)c2c1S(=O)(=O)N1CCOCC1 -0.92%
Nn1c(SCC(=O)N2CCCCCC2)nnc1-c1ccncc1 2.98%
Cc1ccc(S(=O)(=O)N2[C@@H](c3ccccc3)C(C(=O)O)=CC[C@H]2c2ccc(Cl)cc2)cc1 17.2%
Cc1ccc([C@@H]2CC=C(C(=O)O)[C@H](c3ccc(Cl)cc3)N2S(=O)(=O)c2ccc(C)cc2)cc1 21.6%
Cc1ccc(C(=O)COC(=O)CNC(=O)CNC(=O)c2ccc(C)cc2)cc1 10.1%
COc1cc(NC(=O)c2cc([N+](=O)[O-])ccc2NC(=O)CN2CCN(c3ccccn3)CC2)cc(OC)c1 2.42%
Cc1ccc(NC(=O)NCCN2CCCCC2)cc1 12.7%
Cc1cc(C)c(S(=O)(=O)NCCn2c(C)cc3ccccc32)c(C)c1 3.6%
NS(=O)(=O)c1ccc(-c2ccc(/C=C3\C(=O)Nc4ccccc43)o2)cc1 3.06%
NS(=O)(=O)c1ccc(-c2ccc(/C=C3\NC(=S)NC3=O)o2)cc1 34.2%
COc1ccccc1/C=C/C(=O)N1CCCC1 16.6%
Cn1cc([N+](=O)[O-])c(C(=O)NC2CCCCCCC2)n1 11.7%
CCOc1cc(N2CCOCC2)c(OCC)cc1NS(=O)(=O)c1cc(NC(C)=O)ccc1OC 9.72%
CCOc1cc(N2CCOCC2)c(OCC)cc1NC(C)C(=O)N1CCN(CC)CC1 (stereo not drawn) 4.25%
O=S(=O)(Nc1ccc(N2CCOCC2)cc1)c1ccc(Cl)s1 36.6%
CCOc1cc(N2CCOCC2)c(OCC)cc1NC(=O)C(C)C 5.9%
COc1ccccc1CNC(=O)C(CC(C)C)NC(=O)C1CCC(C)CC1 (stereo not drawn) 12.9%
COc1ccc(/C=N/NC(=O)Cc2csc(Nc3cccc(C(F)(F)F)c3)n2)c(OC)c1 4.64%
CCOC(=O)C1Nc2c(F)cc(C)cc2C2C=CCC12 (stereo not drawn) 26%
CCOC(=O)C1Nc2ccc(Br)cc2C2C=CCC12 (stereo not drawn) 7%
O=C(O)C1Nc2c(C(=O)N3CCOCC3)cccc2C2C=CCC12 (stereo not drawn) 34.2%
O=C(O)C1Nc2c(C(F)(F)F)ccc(Cl)c2C2C=CCC12 (stereo not drawn) 17.1%
CCNc1ccc(C(=O)OCC)cc1NC(=O)c1cccc(S(=O)(=O)N(C)c2ccccc2)c1 -1.52%
CC1CN(CCOCCSc2ccccc2)CC(C)O1 (stereo not drawn) -2.63%
COC(=O)CNc1cc(S(=O)(=O)N2CCCCC2)ccc1Oc1cccc(C)c1 5.08%
COc1ccc(Cn2c(-c3ccc(OC)cc3)nc3c(c(=O)c4ccccc4n3C)c2=O)cc1 4.69%
Cc1csc2c(NCCCN3CCOCC3)ncnc12 5.93%
c1ccc2c(NCCCN3CCOCC3)c3ccccc3nc2c1 3.76%
O=C(O)COc1ccc(/C=N/n2c(COc3ccccc3)nc3ccccc3c2=O)cc1 1.95%
COc1ccc(/C=N/n2c(COc3ccccc3)n[nH]c2=S)cc1OC 32.6%
CCOc1cc(/C=N/n2c(COc3ccccc3)n[nH]c2=S)ccc1O 19.9%
O=c1c2ccccc2nc(COc2ccccc2)n1/N=C/c1ccc(O)cc1O 5.35%
CCCc1nc2ccccc2c(=O)n1/N=C/c1ccccc1O -9.27%
CCCc1nc2ccccc2c(=O)n1/N=C/c1ccc(O)cc1 6.26%
O=C1COc2ccc(C(=O)COC(=O)c3cc(S(=O)(=O)NCc4ccccc4)ccc3O)cc2N1 13%
Cc1cc(Cl)ccc1NC(=O)CN1C(=O)NC2(CCCc3ccccc32)C1=O (stereo not drawn) 25.2%
CCOC(=O)CN1C(=O)SC(CC(=O)Nc2nccs2)C1=O (stereo not drawn) 2.87%
O=C(COC(=O)Cc1ccccc1F)NNC(=O)c1ccc([N+](=O)[O-])cc1 22.7%
FC(F)Oc1ccc(-n2cc(-c3ccccc3)[n+]3c2CCCCC3)cc1 10.7%
COc1ccccc1NC(=S)N1CCN(c2cccc(C)c2C)CC1 -4.85%
COc1ccccc1NS(=O)(=O)c1ccc(O)cc1 7.04%
O=C(O)CN1C(=O)S/C(=C\c2cccnc2)C1=O 16.2%
O=C(CCc1nnc(-c2ccsc2)o1)NCc1ccccc1OC(F)(F)F 3.5%
CN(C)S(=O)(=O)c1ccc(NC(=O)c2ccccn2)cc1 -5.42%
O=C(NCc1ccco1)C1CC(=O)N(c2ccc(F)cc2)C1 (stereo not drawn) 9.04%
O=C(NCc1ccco1)C1CC(=O)N(c2ccc(Cl)cc2)C1 (stereo not drawn) -4.21%
[O-][n+]1ccccc1/C=C/c1ccccc1 7.12%
[O-][n+]1ccccc1SCc1ccccc1 10.4%
COc1ccc(NC(=O)C2CCN(S(=O)(=O)c3cccc4nonc34)CC2)c(OC)c1 10.9%
CC1CCN(CCCCOc2ccc([N+](=O)[O-])cc2)CC1 20.7%
O=C(CN1CCCN(Cc2ccc(F)cc2)S1(=O)=O)NC1CCCC1 1.85%
O=C(Nc1ccc(Cl)cc1)NC1CCCCC1 0.423%
Cc1ccc(NC(=O)NC2CCCCCCC2)cc1 3.82%
O=C(c1ccc2c(c1)OCO2)N1CCC2(CC1)Oc1ccc(Cl)cc1C(=O)C21CC(c2cccnc2)=NO1 (stereo not drawn) 6.56%
O=C(CCn1c(=O)oc2ccccc21)Nc1cccc(Cl)c1 6.5%
O=C(CCn1c(=O)oc2cc(Cl)ccc21)Nc1ccc(N2CCOCC2)cc1 12.7%
CCCCN(C(=O)c1ccc(S(=O)(=O)N2CCCC2)cc1)C1CCS(=O)(=O)C1 (stereo not drawn) 2.38%
O=C(COc1ccc(Br)cc1)NNC(=S)NCc1ccccc1 15%
O=S1c2ccccc2Nc2ccccc21 8.27%
COC(=O)/C(C#N)=C1/C=Cc2ccccc2N1 9.95%
OC[C@H]1OC(O)[C@@H](O)[C@@H](O)[C@@H]1O (stereo partly drawn) 12.2%
O=C(Cn1nc(C(=O)O)c2ccccc2c1=O)NC12CC3CC(CC(C3)C1)C2 3.68%
O=C(CSc1ccccc1C(=O)O)NC12CC3CC(CC(C3)C1)C2 7.17%
N#Cc1ccsc1NC(=O)CN1CCN(S(=O)(=O)c2ccc3ccccc3c2)CC1 -5.22%
O=C(CCc1c[nH]c2ccccc12)NC(Cc1c[nH]c2ccccc12)C(=O)O (stereo not drawn) 11.4%
CNC(=O)c1ccccc1Sc1ccccc1CO 10.3%
NNC(=O)c1ccccc1CO 3.38%
O=[N+]([O-])c1cccc(/C=N/N2CCN(c3ccccn3)CC2)c1 15.9%
COc1ccccc1CNC(=O)c1ccccc1C(=O)NC(CC(C)C)C(=O)NCc1ccccc1OC (stereo not drawn) 14%
COc1ccc2[nH]c3c(=O)n(CCCCCC(=O)NCCC(C)C)c(=S)[nH]c3c2c1 5.88%
CCCNC(=O)CCCCn1c(=S)[nH]c2c([nH]c3ccc(OC)cc32)c1=O 10.7%
CCCCNC(=O)CCCCn1c(=S)[nH]c2c([nH]c3ccc(OC)cc32)c1=O 9.54%
COc1ccc2[nH]c3c(=O)n(CCCCC(=O)NCCC(C)C)c(=S)[nH]c3c2c1 9.9%
CCc1nc2oc3ccccc3c(=O)c2c(=O)n1Cc1ccccc1 2.01%
Cn1ccnc1SCC(=O)c1cccc(Br)c1 23.2%
Cc1cc(C)c(NC(=O)COC(=O)CSc2ccc(Br)cc2C)c(C)c1 -2.91%
CC(=O)c1ccc(O)c(CO)c1 8.31%
O=C(O)c1ccc(O)c(O)c1 8.73%
O=C(CSc1nnc(Cn2c(=O)sc3ccccc32)n1-c1ccccc1)N1CCCCCC1 2.86%
COCCCNCCOCCOc1ccc(C)cc1[N+](=O)[O-] 0.35%
Cc1cccc(NC(=S)NNc2cccc(Cl)c2)c1 23.5%
CCOc1ccc(C(=O)c2ccc(OCC)c(N)c2)cc1N 3.54%
CCOc1ccc(S(=O)(=O)N(CC)CC)cc1N -1.97%
CN(C)c1ccc(NC(=O)CN2CCC(NC(=O)C3CCCCC3)CC2)cc1 28.2%
Cc1ccc(NC(=O)CN2CCC(C(=O)c3ccc(F)cc3)CC2)cc1 11.8%
COc1ccc(C(=O)C2CCN(CC(=O)Nc3ccc(C)cc3)CC2)cc1 -0.7%
O=C(CN1CCN(C2CCCCC2)CC1)Nc1ccc(Br)cc1 3.84%
O=C(CN1CCC(C(=O)c2ccc(F)cc2)CC1)Nc1ccc(F)cc1 3.44%
CC(=O)c1ccc(NC(=O)CN2CCC(C(=O)c3ccc(F)cc3)CC2)cc1 25.6%
